Records with an inconclusive call do not appear. A number with no mark means an inactive call. Calls of active or inactive are those of the source. The call rests on the fitted dose curve; in most records, active means well fitted activation curve with a large enough effect; inconclusive means small, poorly fitted or top-dose-only effect; inactive means no such curve, though single readings can be large or run the other way.
assay: qHTS assay for re-activators of p53 using a Luc reporter: Hit Validation with no p53 Expressed; settings: p53-null cells, luciferase reporter counter-screen; series mostly up to 46.1 µM; activity change, positive = activation: at the top concentration; on activity change, positive = activation: 0% is about no effect
Description: The p53 tumor suppressor plays a key role in suppression of tumorigenesis and in human carcinogenesis. It is frequently found inactivated in human cancers, mainly by point mutation. These point mutations are found in a wide variety of human cancers and a majority of them affect the DNA binding domain of the protein. The point mutations either alter native p53 conformation or abolish DNA contact. Additionally, cancer cells with p53 mutations are more resistant to chemo-radiation therapies.
This counter screen was run against the hits identified from the primary screen. It uses a cell line that was not transfected with p53. Compounds that show activity in this counter screen show unspecific activation of the assay system and are excluded from further consideration.
NIH Chemical Genomics Center [NCGC]
NIH Molecular Libraries Probe Production Centers Network [MLPCN]
Assay Provider (PI): Yi Sung, University of Michigan at Ann Arbor
5ul of 1000 cells per well are dispensed in all wells except column 4, into white solid-bottom TC-treated Kalypsys plates. The cells are kept in Opti-MEM and supplemented with 10% FBS and dispensed using a Multidrop (Thermo). Then using the Kalypsys pin-tool, 23nl of compounds are pinned. The compounds are starting concentration at 10mM, with 1:5 dilution, 4 points, and the control compound nocodazole is pinned in column 1 at 25mM, 1:3 dilution, in duplicate, 25mM nocodazole is pinned in column 2. Please note, all concentrations are working concentrations. 5ul of 1pM purified luciferase enzyme is dispensed using the Kalypsys dispenser in column 4. Plates are incubated for 24 hrs at 37 deg C, 5% CO2, and 95% humidity. Then 4ul of the detection reagent Amplite (ABD Bioquest) is added using the Kalypsys dispenser. Plates are incubated for 10 min at ambient room temperature and are then read on the ViewLux (Perkin Elmer) using a clear filter for a luminescent read-out.
Potency means the concentration at half of the fitted maximal effect.

| Compound | activity change, positive = activation | Potency |
| --- | --- | --- |
| O=C(COc1ccc(Cl)cc1Cl)Nc1ccc(Cl)cn1 | -2.46% |  |
| COc1ccc(C2=NN(C(C#N)c3ccc(OC)cc3)C(c3ccccc3)C2)cc1 (stereo not given) | -12.3% |  |
| CCOC(=S)SCC(=O)Nc1nc(-c2ccc(Br)cc2)cs1 | 25.1% |  |
| Cc1nc(SCC(=O)Nc2nccs2)c(C#N)c(C)c1C | 9.01% |  |
| N=C1C(c2nc3ccccc3s2)=C(O)CN1Cc1ccccc1 | -9.16% |  |
| Cc1nc(NC(=O)c2csc3ccccc23)sc1C | -13.5% |  |
| Cc1ccc2cc3cc(C(=O)N4CCCCCC4)oc3nc2c1 | 47.8% |  |
| CC1Cc2ccccc2N1C(=O)COC(=O)C1(c2ccccc2F)CCCC1 (stereo not given) | -13.2% |  |
| Oc1cccc2c(NC(=S)Nc3ccc(OC(F)F)cc3)cccc12 | -10.6% |  |
| Cc1nc2ccccc2nc(C)c1=NOCc1ccccc1Cl | -25.3% |  |
| O=C(CNc1ccccc1)N/N=C/c1c[nH]c2ccccc12 | -48.1% |  |
| Cc1ccc(-c2cc3nc(C)cc(NCc4ccco4)n3n2)cc1 | 57.4% |  |
| CC(OC(=O)c1cnccn1)C(=O)Nc1nc(-c2cccc([N+](=O)[O-])c2)cs1 (stereo not given) | -31.6% |  |
| Fc1ccc(CCNC(=S)Nc2ccc(F)cc2)cc1 | -12.1% |  |
| c1ccc(Oc2cc(-n3cncn3)ncn2)cc1 | 24.3% |  |
| O=C(NC1CCCCC1)c1ccc(-c2ccccc2F)o1 | 38.8% |  |
| O=C(/C=C/c1ccccc1)NC1CCSC1=O (stereo not given) |  | 16.4 µM (active) |
| Cc1cc(C)c2nc(NNC(=O)c3ccc(S(=O)(=O)N4CCCC(C)C4)cc3)sc2c1 (stereo not given) | 0.359% |  |
| N#CC(Cc1ccccc1)(Cc1ccccc1)C(=O)NN |  | 29.1 µM (active) |
| Cc1cc(Br)c(S(=O)(=O)NCCN2CCOCC2)cc1C | -38.1% |  |

| Compound | activity change, positive = activation | Potency |
| --- | --- | --- |
| CCn1c(C)nc2cc(C(=O)NNC(=O)c3ccc(C)cc3)ccc21 | -13.2% |  |
| O=C(NCC(=O)N1CCN(c2ncccn2)CC1)c1ccc(F)cc1 | -6.5% |  |
| O=C(NCCOc1ccccc1F)c1cc(F)c(F)cc1Cl | 31.2% |  |
| O=C(COc1ccccc1Cl)Nc1ccc(Cl)cn1 | 80.6% |  |
| Cc1nn(-c2ccccc2)c(N2CCCC2)c1/C=N/NC(=O)c1cc(-c2ccccc2)nc2ccccc12 | -13.5% |  |
| COC(=O)c1nn(-c2ccc(-c3ccccc3)cc2)cc1O | 13.6% |  |
| Cc1ccc(-c2nnc(SCC(=O)Nc3ccccc3F)o2)cc1 | -77.1% |  |
| O=C(N/N=C/c1ccccc1O)C1CC(=O)N(c2ccc(Cl)cc2)C1 (stereo not given) | 24.7% |  |
| O=C(N/N=C1\CCc2ccccc21)c1ccccc1O | 10.7% |  |
| Cc1ccc(NC(=O)/C=C/c2ccco2)nc1 | 33.2% |  |
| CC(=O)c1cc2c(C)c(C(=O)c3ccccc3)oc2cc1O | 53.9% |  |
| Cc1cccc(-c2noc(CCC(=O)N3CCN(c4cc(C)ccc4C)CC3)n2)c1 | -1.43% |  |
| C#CCn1c(=NC(=O)c2cccs2)sc2cccc(OCC)c21 | -22.2% |  |
| Cc1cccc(NC2SC(=O)N(c3ccccc3)C2=O)c1 (stereo not given) | -20.2% |  |
| Cc1cc(C(=O)NC2CCCCC2)c(C)n1-c1ccc(F)cc1 | 27.4% |  |
| COC(=O)CSc1nc2cc3c(cc2cc1C#N)OCO3 | -2.65% |  |
| CSCCC(NC(=O)c1ccc(Cl)cc1Cl)C(=O)N1CC(C)OC(C)C1 (stereo not given) | -16.4% |  |
| O=c1cc(-c2ccc3c(c2)OCCO3)oc2ccc(Cl)cc12 | 15% |  |
| CC12CN(C(=O)c3cccc([N+](=O)[O-])c3)C3(C#N)CC1CCC23C (stereo not given) | -10.6% |  |
| Clc1cccc(Cl)c1CSc1nnc2ccccn12 | -2.02% |  |
